# From PubChem BioAssay (NCATS)
# Inconclusive results are not listed. Entries that show only a call come without a potency. Activity calls are given as the source filed them. Unless noted, calls come from the whole dose curve; as a rule, active = well fitted curve in the direction sought with a large enough effect; inconclusive = small, poorly fitted or top-dose-only effect, or another doubt; inactive = no such curve, though single readings can be large; an effect the other way counts as inactive or inconclusive.
# Legend:
# [1] = Primary qHTS to identify inhibitors of SARS-CoV-2 cell entry (AID 1645846; calls by dose curve; note: nearly all actives have a fitted effect of over 45% in size; note: potency is the fitted concentration of half-maximal effect); conditions: activity change, negative = inhibition: at 57.1 µM (top of the series) unless noted
# Method in brief: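 Entry measured by luciferase signal 48 h after adding SARS-CoV-2-S pseudotyped MLV particles to HEK293-ACE2 cells preincubated 1 h with compounds. Normalisation: bald particles and spike particles.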
# [2] = system: Zika virus NS2B-NS3 protease (unlinked); assay: Optimization of GU AMC qHTS for Zika virus inhibitors: Unlinked NS2B-NS3 protease assay (AID 1347151); note: nearly all actives have a fitted effect of over 80% in size
# Method in brief: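 Fluorescence gain (340/450 nm) over 15 min at room temperature, ~20% conversion, gave percent inhibition fitted to a 4-parameter Hill equation; enzyme was unlinked NS2B-NS3 (25 nM final), pH 8.0 Tris buffer.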
# [3] = NFAT Signaling Pathway (AID 444; active = well fitted curve in either direction with a large enough effect, not every such curve was filed as active;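 note: carbachol stimulus at about its EC50 of 1 µM final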); conditions: Jurkat NFAT-bla M1, carbachol, beta-lactamase ratio, 5 h; at 38 µM (top of the series)
# Method in brief: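 Jurkat cells with NFAT-driven β-lactamase reporter and co-expressed M1 receptor, stimulated with carbachol (final 1 uM, ~EC50), compound titration, 5 h at 37 °C. CCF4 loaded 1 h at RT; 460/530 nm ratio gave %activity and AC50.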
# [4] = biological target: Cytochrome P450 3A4 (Homo sapiens) (UniProt P08684); assay: qHTS Assay for Activators of Cytochrome P450 3A4 (AID 885); note: nearly all actives have a fitted effect of over 65% in size; note: potency is the fitted concentration of half-maximal effect
# Sequence of Cytochrome P450 3A4 (Homo sapiens) (P08684 whole entry, looked up): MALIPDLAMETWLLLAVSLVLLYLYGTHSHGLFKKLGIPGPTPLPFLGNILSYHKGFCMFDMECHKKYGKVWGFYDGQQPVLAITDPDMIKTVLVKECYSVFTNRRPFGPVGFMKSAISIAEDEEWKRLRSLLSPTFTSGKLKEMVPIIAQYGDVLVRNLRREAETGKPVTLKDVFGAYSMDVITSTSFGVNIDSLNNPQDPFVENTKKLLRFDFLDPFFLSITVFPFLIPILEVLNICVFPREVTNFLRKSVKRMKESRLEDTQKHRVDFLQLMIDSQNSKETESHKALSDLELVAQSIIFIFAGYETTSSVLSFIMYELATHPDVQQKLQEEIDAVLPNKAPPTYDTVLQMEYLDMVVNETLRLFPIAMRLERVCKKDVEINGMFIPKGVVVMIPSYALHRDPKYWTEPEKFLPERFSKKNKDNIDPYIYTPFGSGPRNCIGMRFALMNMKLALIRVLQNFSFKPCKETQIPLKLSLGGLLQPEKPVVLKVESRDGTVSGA
# Method in brief: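 Activators are scored by enhanced luminescence from CYP3A4 conversion of luciferin-PPXE (25uM, equal to KM) to luciferin, after 60 min at RT with an NADPH-regenerating system.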
# [5] = biological target: Pyruvate kinase (Leishmania mexicana) (UniProt Q27686); assay: qHTS Validation Assay for Inhibitors of Leishmania Mexicana Pyruvate Kinase (AID 945)
# Method in brief: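 Substrate mix (0.5 mM PEP, 0.1 mM ADP, 7 mM MgCl2, 50 mM KCl, pH 7.2 imidazole) received compound by pin tool, then 0.2 nM LmPYK E451W. After 1 h at room temperature, PKLight was added and luminescence measured.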
# [6] = biological target: Pyruvate kinase PKM (Homo sapiens) (UniProt P14618); assay: qHTS Assay for Activators of Human Muscle Pyruvate Kinase (AID 954; active = well fitted curve in the direction sought with a large enough effect, not every such curve was filed as active)
# Sequence of Pyruvate kinase PKM (Homo sapiens) (P14618 whole entry, looked up): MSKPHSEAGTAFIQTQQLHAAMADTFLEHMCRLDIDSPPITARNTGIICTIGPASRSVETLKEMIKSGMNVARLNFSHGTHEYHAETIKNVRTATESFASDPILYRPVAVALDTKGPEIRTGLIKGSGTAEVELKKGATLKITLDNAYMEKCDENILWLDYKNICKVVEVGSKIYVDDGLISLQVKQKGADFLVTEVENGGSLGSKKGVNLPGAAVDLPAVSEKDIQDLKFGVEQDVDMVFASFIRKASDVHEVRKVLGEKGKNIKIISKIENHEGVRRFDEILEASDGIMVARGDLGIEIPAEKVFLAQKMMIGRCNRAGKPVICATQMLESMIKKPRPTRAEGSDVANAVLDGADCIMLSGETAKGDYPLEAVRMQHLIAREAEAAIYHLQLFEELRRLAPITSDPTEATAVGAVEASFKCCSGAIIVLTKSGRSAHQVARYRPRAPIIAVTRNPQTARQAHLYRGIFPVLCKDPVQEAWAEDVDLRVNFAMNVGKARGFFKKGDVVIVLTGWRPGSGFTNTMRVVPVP
# Method in brief: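 PKM2, human, >95% pure, 0.1 nM; PEP 0.5 mM (Km), ADP 0.1 mM; 50 mM imidazole pH 7.2, 50 mM KCl, 0.01% Tween 20, 0.05% BSA; 1 h RT; luciferase luminescence readout.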
# [7] = biological target: Alpha-galactosidase A (Homo sapiens) (UniProt P06280); assay: Counterscreen for Glucocerebrosidase Inhibitors: qHTS Assay for Human alpha-Galactosidase at pH 4.5 (AID 992)
# Sequence of Alpha-galactosidase A (Homo sapiens) (P06280 whole entry, looked up): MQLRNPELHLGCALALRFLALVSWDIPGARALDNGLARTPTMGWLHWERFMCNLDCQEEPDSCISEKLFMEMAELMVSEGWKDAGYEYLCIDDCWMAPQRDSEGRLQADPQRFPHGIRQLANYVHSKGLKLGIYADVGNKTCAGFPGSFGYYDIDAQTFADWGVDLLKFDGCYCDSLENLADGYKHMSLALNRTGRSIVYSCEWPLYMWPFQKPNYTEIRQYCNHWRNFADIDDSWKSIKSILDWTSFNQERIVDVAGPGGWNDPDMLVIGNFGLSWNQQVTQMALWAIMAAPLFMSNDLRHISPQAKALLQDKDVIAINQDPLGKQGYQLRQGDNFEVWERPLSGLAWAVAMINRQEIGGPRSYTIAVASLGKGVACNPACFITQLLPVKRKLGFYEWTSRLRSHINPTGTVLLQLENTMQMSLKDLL
# Method in brief: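 Fluorogenic 4-MU alpha-D-galactoside (80 uM) hydrolysis, 2 nM enzyme, pH 4.5 citrate buffer + 0.005% Tween-20; 20 min RT; NaOH/glycine pH 10 stop; Ex365/Em440. Compounds titrated 0.7 nM–77 uM; Hill-equation AC50.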
# [8] = biological target: alpha-glucosidase (Oryza sativa, rice) (UniProt Q653V4); assay: Counterscreen for Glucocerebrosidase Inhibitors: qHTS Assay for Rice alpha-Glucosidase at pH 5.0 (AID 997)
# Method in brief: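 Endpoint fluorogenic assay at pH 5.0: compounds (0.7 nM to 77 uM) titrated against 4 nM rice enzyme and 400 uM 4-MU-alpha-glucoside for 20 min at room temperature; NaOH/glycine stop, read ex 365/em 440 nm, Hill-fitted AC50.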
# [9] = biological target: Alpha-galactosidase (Coffea arabica) (UniProt Q42656); assay: Counterscreen for Glucocerebrosidase Inhibitors: qHTS Assay for Coffee Bean alpha-Galactosidase at pH 5.9 (AID 998)
# Method in brief: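 Enzyme 2 nM + cpd (0.7 nM–77 uM titration) + 4-MU-alpha-Gal 80 uM, pH 5.9 citrate/Tween-20, RT 20 min, NaOH/glycine stop pH 10, fluor 365/440. Normalized to no-enzyme and full-activity controls; Hill-fit AC50.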
# [10] = Validation of Assay for Modulators of Lamin A Splicing (AID 1459; active = well fitted curve in the direction sought with a large enough effect in the signal ratio; the % refers to the signal ratio;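 note: cells exposed to compound for two days before reading; ratio rise marks activators and ratio drop marks inhibitors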)
# Method in brief: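 Splicing correction read as GFP (500-530 nm) over DsRed2 (575-640 nm) object intensity after 48 h compound exposure of reporter HeLa S3 clones (600 cells/well, 2% FBS medium); ancitabine and cycloheximide titrations, 0.5% DMSO as vehicle.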
# [11] = biological target: DNA repair nuclease/redox regulator APEX1 (Homo sapiens) (UniProt P27695); assay: qHTS Validation Assay for Inhibitors of the Human Apurinic/apyrimidinic Endonuclease 1 (APE1) (AID 1705;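 note: TAMRA fluorescence gain over two minutes as APE1 cuts a quenched THF abasic duplex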)
# Sequence of DNA repair nuclease/redox regulator APEX1 (Homo sapiens) (P27695 whole entry, looked up): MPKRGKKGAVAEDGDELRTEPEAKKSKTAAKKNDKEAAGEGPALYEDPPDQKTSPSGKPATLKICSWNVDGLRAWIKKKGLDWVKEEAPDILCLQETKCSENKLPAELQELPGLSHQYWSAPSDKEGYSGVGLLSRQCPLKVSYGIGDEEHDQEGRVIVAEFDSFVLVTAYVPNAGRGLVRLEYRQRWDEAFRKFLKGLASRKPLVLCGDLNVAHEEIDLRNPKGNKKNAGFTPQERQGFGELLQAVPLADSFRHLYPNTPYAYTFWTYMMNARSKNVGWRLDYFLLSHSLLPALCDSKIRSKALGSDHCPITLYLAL
# Method in brief: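 Activity read as rising fluorescence (598 nm emission, 525 nm excitation) from incision of a TAMRA/BHQ-2 duplex carrying a THF abasic site (50 nM). Compound and enzyme sat 15 min at RT before substrate start; signal change between first and third 60-s reads.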
# [12] = Counterscreen for APE1 Inhibitors: Fluorescent Dye Displacement Validation Assay (AID 1707)
# Method in brief: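 Endpoint fluorescence read at 480 nm excitation / 540 nm emission; DNA-binding compounds lower signal by displacing 250 nM Thiazole Orange from 50 nM dsDNA containing a tetrahydrofuran abasic site, Tris-HCl pH7.5 buffer with NaCl and MgCl2.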
# [13] = biological target: Ferritin light chain (Equus caballus) (UniProt P02791); assay: qHTS Validation Assay for Identification of Novel General Anesthetics (AID 2323)
# Sequence of Ferritin light chain (Equus caballus) (P02791 2-175 limits assumed): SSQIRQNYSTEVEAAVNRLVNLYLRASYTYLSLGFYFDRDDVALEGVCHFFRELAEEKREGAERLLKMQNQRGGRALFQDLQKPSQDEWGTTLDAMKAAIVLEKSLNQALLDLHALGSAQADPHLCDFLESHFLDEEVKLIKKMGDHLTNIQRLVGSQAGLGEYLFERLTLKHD
# Method in brief: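 Competitive displacement of the profluorescent anesthetic 1-AMA (50% saturated, PBS) from 10 uM apoferritin, 10 min, room temperature. Activity is normalized 380/535 nm fluorescence; concentration-response fitted with a four-parameter Hill equation.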
# [14] = biological target: ATP-dependent DNA helicase Q1 (Homo sapiens) (UniProt P46063); assay: qHTS Validation Assay for Inhibitors of RecQ-Like Dna Helicase 1 (RECQ1) (AID 2353)
# Sequence of ATP-dependent DNA helicase Q1 (Homo sapiens) (P46063 whole entry, looked up): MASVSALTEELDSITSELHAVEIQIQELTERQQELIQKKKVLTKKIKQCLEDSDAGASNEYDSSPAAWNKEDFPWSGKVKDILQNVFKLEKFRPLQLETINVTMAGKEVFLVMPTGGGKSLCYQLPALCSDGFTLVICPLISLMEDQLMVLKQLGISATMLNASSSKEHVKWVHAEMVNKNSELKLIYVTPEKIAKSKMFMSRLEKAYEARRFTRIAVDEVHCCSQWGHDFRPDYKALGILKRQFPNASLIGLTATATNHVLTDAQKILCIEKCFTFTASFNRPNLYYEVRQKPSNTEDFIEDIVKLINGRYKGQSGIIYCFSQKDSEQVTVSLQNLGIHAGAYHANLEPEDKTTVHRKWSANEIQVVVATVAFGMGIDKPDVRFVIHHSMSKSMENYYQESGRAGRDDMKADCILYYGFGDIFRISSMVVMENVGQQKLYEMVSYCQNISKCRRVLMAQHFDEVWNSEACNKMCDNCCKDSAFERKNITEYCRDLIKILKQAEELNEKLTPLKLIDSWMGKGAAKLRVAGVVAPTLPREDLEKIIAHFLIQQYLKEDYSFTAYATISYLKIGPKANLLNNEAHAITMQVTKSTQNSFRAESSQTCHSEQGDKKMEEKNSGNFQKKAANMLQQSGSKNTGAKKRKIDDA
# Method in brief: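 RECQ1T1 50 nM; forked duplex (20 bp + 30-nt ss tails) 200 nM, ATP 2 mM final; pH 8.0, 2 mM MgCl2, 2.5 ug/ml poly(dI-dC); 15 min compound preincubation; discontinuous kinetic read over 2 h at RT.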
# [15] = Validation screen for small molecules that induce DNA re-replication in MCF 10A normal breast cells (AID 463097); note: nearly all actives have a fitted effect of over 60% in size
# Method in brief: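 Read-out is Hoechst total nuclear intensity by fluorescence scanning imager, flagging increased high-DNA-content nuclei. Compounds were incubated with MCF 10A cells for 48 hr (37 C, 5% CO2) before 40 min staining.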
# [16] = biological target: M-phase phosphoprotein 8 (Homo sapiens) (UniProt Q99549); assay: qHTS Validation Assay for Inhibitors for MPP8 Chromodomain Interactions with Methylated Histone Tails (AID 488949);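 note: AlphaScreen signal from MPP8 chromodomain bound to biotinylated H3K9me3 peptide; top concentration of the series differs between compounds; nearly all actives have a fitted effect of over 55% in size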
# Method in brief: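 AlphaScreen proximity signal from streptavidin donor and Ni-chelate acceptor beads (10 ug/mL each) reported binding of MPP8 to trimethyl-K9 H3(1-18) peptide, both at 50 nM. The complex formed 30 min before a 30 min compound exposure at room temperature, in PBS pH 7.4.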
# [17] = biological target: Transient receptor potential cation channel subfamily V member 1 (Homo sapiens) (UniProt Q8NER1); assay: HTS Assay for Compounds that Act as Enhancers of the Vanilloid Receptor 1 (AID 488979)
# Sequence of Transient receptor potential cation channel subfamily V member 1 (Homo sapiens) (Q8NER1 whole entry, looked up): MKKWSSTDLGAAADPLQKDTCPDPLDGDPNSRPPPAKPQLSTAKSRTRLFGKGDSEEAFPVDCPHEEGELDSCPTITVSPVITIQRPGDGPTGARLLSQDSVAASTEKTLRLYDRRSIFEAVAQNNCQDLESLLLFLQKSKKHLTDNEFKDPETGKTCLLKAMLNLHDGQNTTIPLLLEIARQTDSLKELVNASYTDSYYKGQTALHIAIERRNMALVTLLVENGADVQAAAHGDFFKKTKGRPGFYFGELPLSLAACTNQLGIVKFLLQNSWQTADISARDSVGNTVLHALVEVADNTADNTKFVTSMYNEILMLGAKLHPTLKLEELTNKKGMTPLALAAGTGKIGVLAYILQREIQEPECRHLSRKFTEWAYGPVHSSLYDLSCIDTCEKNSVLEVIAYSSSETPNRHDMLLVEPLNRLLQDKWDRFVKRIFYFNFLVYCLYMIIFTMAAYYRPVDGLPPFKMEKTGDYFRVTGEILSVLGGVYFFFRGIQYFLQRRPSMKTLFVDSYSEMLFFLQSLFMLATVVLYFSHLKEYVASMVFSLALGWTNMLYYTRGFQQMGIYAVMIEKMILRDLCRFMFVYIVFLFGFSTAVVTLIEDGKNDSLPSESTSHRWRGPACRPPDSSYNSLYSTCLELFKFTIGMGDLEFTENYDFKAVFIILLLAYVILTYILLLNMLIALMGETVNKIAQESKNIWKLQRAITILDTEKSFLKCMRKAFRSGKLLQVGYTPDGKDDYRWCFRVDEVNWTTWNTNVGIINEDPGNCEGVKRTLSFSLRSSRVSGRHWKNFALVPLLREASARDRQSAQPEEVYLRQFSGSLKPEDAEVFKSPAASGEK
# Method in brief: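 TRPV1 cells loaded with Fluo-8 calcium dye; compound added and Ca2+ signal (ex 480/em 520 nm) followed 3 min, then capsaicin at EC20 added and read 2 more min to detect enhancement.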
# [18] = biological target: Thyrotropin receptor (Homo sapiens) (UniProt P16473); assay: qHTS Assay for Antagonists of the Thyroid Stimulating Hormone Receptor (AID 488980)
# Sequence of Thyrotropin receptor (Homo sapiens) (P16473 whole entry, looked up): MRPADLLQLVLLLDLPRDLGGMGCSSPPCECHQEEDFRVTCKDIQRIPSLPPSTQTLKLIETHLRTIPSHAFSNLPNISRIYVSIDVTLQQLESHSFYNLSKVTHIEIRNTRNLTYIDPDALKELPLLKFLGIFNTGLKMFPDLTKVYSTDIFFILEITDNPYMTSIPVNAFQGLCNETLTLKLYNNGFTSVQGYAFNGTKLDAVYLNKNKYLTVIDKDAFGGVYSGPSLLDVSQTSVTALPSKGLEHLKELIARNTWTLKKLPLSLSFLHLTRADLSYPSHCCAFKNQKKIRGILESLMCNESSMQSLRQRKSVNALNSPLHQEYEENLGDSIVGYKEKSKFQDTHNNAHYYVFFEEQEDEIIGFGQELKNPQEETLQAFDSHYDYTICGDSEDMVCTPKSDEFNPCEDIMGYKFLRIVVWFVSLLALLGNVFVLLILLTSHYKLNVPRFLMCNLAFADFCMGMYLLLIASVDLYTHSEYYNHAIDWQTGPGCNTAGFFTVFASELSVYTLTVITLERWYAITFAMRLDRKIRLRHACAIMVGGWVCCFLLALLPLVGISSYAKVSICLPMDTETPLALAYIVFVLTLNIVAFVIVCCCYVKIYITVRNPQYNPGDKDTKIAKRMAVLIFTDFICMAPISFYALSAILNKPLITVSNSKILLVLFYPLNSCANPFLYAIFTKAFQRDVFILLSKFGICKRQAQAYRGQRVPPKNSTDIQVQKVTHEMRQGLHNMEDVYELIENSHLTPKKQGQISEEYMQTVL
# Method in brief: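 Inhibition of cAMP raised by EC80 TSH (4 nM final) was read by HTRF, with lysate cAMP competing against cAMP-d2 for cryptate antibody after 30 min at room temperature. The cells were transfected HEK293 held in phosphodiesterase inhibitor RO 20-1724 at 70 uM.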
# [19] = biological target: Thyrotropin-releasing hormone receptor (Homo sapiens) (UniProt P34981); assay: qHTS for Small Molecule Agonists and Allosteric Enhancers of Human TRH Receptor: Validation Screen for Agonists (AID 493127;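 active = calcium activation more than 3 SD above the typical response in the agonist read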;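 note: intracellular calcium rise by fluo-8 fluorescence before TRH EC20 addition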); conditions: TRH receptor agonist cell assay; at 2 µM; stronger effect = higher value
# Sequence of Thyrotropin-releasing hormone receptor (Homo sapiens) (P34981 whole entry, looked up): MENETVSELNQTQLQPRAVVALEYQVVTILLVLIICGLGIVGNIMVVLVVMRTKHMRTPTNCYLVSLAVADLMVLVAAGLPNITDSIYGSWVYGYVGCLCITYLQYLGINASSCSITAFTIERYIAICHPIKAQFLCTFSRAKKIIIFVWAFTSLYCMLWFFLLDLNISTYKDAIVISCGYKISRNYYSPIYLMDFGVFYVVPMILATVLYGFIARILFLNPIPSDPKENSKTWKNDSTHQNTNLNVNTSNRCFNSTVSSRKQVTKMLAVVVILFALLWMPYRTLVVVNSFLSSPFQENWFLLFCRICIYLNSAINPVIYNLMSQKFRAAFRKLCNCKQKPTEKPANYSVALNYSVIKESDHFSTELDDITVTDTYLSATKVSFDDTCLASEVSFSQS
# Method in brief: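 Compound-evoked intracellular calcium release in fluo-8-loaded TRHR cells, read kinetically on FDSS (Ex 480/Em 530, 1 s/cycle) after 23 nL pintool transfer. Agonist phase preceded 10 nM TRH EC20 addition.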
# [20] = biological target: Galactokinase (Homo sapiens) (UniProt P51570); assay: qHTS Validation Assay for Inhibitors of Human Galactokinase (GALK) (AID 493189)
# Sequence of Galactokinase (Homo sapiens) (P51570 whole entry, looked up): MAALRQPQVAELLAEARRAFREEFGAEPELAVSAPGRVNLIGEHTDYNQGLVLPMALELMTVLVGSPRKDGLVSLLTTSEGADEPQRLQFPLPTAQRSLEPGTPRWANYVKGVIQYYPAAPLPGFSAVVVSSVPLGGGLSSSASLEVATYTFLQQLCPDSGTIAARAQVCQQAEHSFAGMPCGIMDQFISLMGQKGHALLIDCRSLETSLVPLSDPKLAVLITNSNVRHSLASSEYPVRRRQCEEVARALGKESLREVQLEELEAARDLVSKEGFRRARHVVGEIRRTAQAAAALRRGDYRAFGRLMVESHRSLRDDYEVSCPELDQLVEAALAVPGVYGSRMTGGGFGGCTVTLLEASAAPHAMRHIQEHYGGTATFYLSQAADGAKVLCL
# Method in brief: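 Inhibition was measured as remaining ATP, detected by luciferase luminescence after a 1 h room-temperature reaction. Final conditions: 5 nM GALK, 100 uM galactose, 35 uM ATP, pH 8.0 HEPES buffer.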
smiles,measurement,setting,value
CCCCCCCCc1ccc(CCC(N)(CO)CO)cc1,Potency,[1],8.91 µM (active)
CC1(C)CC(=O)c2c(C(F)(F)F)nn(-c3ccc(C(N)=O)c(NC4CCC(OC(=O)CN)CC4)c3)c2C1 (stereo not drawn),"activity change, negative = inhibition",[1],-89%
C=CC(=O)N1CCC[C@@H](n2nc(-c3ccc(Oc4ccccc4)cc3)c3c(N)ncnc32)C1,Potency,[1],inactive
CCC[C@H](N[C@@H](C)C(=O)N1[C@@H]2CCCC[C@H]2C[C@H]1C(=O)O)C(=O)OCC,"activity change, negative = inhibition",[1],1.44%
C[C@@]1(c2cc(-c3cncnc3)c(F)cc2F)CCSC(N)=N1,"activity change, negative = inhibition",[1],-2.33%
CC1(C)CNc2cc(NC(=O)c3cccnc3NCc3ccncc3)ccc21,Potency,[1],inactive
CC(=O)OC[C@@H]1O[C@@H](n2ccc(=O)[nH]c2=O)[C@H](OC(C)=O)[C@H]1OC(C)=O,"activity change, negative = inhibition",[1],-39.7%
COC1C(O)C(C)O[C@@H](OC2CC[C@@]3(C)C4CC[C@]5(C)C(C6=CC(=O)OC6)CC[C@@]5(O)C4CC[C@@H]3C2)C1O (stereo partly drawn),outcome,[2],inactive
CN(C(=O)Cc1ccc(Cl)c(Cl)c1)[C@@H](CN1CCCC1)c1cccc(OCC(=O)O)c1,"activity change, negative = inhibition",[3],9.54% (inactive)
same,Potency,[4],inactive
same,outcome,[5],inactive
same,outcome,[6],inactive
same,outcome,[7],inactive
same,outcome,[8],inactive
same,outcome,[9],inactive
C[C@H]1O[C@@H](O[C@H]2[C@@H](O)C[C@H](O[C@H]3[C@@H](O)C[C@H](O[C@H]4CC[C@]5(C)C6CC[C@]7(C)[C@@H](C8=CC(=O)OC8)CC[C@]7(O)C6CC[C@@H]5C4)O[C@@H]3C)O[C@@H]2C)C[C@H](O)[C@@H]1O (stereo partly drawn),outcome,[2],inactive
C[C@H]1O[C@@H](O[C@H]2[C@@H](O)C[C@@H](O[C@H]3[C@@H](O)C[C@H](O[C@H]4CC[C@@]5(C)[C@H](CC[C@@H]6[C@@H]5CC[C@]5(C)[C@@H](C7=CC(=O)OC7)CC[C@]65O)C4)O[C@@H]3C)O[C@@H]2C)C[C@H](O)[C@@H]1O,outcome,[2],inactive
C=CCN1CCC2(C)c3cc(O)ccc3CC1C2C (stereo not drawn),outcome,[10],inactive
same,Potency,[11],inactive
same,Potency,[12],inactive
same,outcome,[13],inactive
same,Potency,[14],inactive
same,Potency,[15],inactive
same,Potency,[16],inactive
same,outcome,[17],inactive
same,outcome,[18],inactive
same,activation,[19],1.19% (inactive)
same,outcome,[20],inactive
same,outcome,[2],inactive
Cc1ccc2c(=O)c3cccc(CC(=O)O)c3oc2c1C,"activity change, negative = inhibition",[1],-28.2%
Clc1cncc(N2CCNCC2)n1,Potency,[4],inactive
COC(=O)c1cc2c(cn1)[nH]c1ccccc12,"activity change, negative = inhibition",[3],-0.308% (inactive)
same,Potency,[4],15.8 µM (active)
same,outcome,[6],inactive
same,outcome,[7],inactive
same,outcome,[8],inactive
same,outcome,[9],inactive
same,outcome,[10],inactive
same,Potency,[11],inactive
same,Potency,[12],inactive
same,outcome,[13],inactive
same,Potency,[14],inactive
same,Potency,[15],inactive
same,outcome,[17],inactive
same,outcome,[18],inactive
same,activation,[19],1.44% (inactive)
same,outcome,[20],inactive
CO[C@H]1[C@@H](O)CC(OC2[C@@H](O)CC(OC3[C@@H](O)C[C@H](OC4CC[C@@]5(C)C(CCC6C5CC(O)[C@]5(C)[C@H](C7=CC(=O)OC7)CCC65O)C4)O[C@@H]3C)O[C@@H]2C)O[C@@H]1C (stereo partly drawn),"activity change, negative = inhibition",[1],-97.7% [at 114 µM]
CC1O[C@@H](O[C@@H]2C(O)C[C@H](O[C@@H]3C(O)C[C@@H](OC4CC[C@@]5(C)C6CC[C@]7(C)C(C8=CC(=O)OC8)CC[C@@]7(O)C6CC[C@@H]5C4)OC3C)OC2C)CC(O)[C@H]1O (stereo partly drawn),outcome,[2],inactive
CC(C)OC(=O)Nc1ccccc1,outcome,[2],inactive
C[C@@H]1O[C@@H](O[C@H]2C[C@@H](O)[C@]3(CO)C4C(CC[C@]3(O)C2)[C@@]2(O)CC[C@H](C3=CC(=O)OC3)[C@@]2(C)C[C@H]4O)[C@H](O)[C@H](O)[C@H]1O (stereo partly drawn),outcome,[2],inactive
CN1CC[C@@]23CCCCC2C1Cc1ccc(O)cc13 (stereo partly drawn),outcome,[2],inactive
CC(C)=CCCC1(C)C=Cc2c(O)c3c(c(CC=C(C)C)c2O1)OC12C(=CC4CC1C(C)(C)OC2(C/C=C(/C)C(=O)O)C4O)C3=O (stereo not drawn),Potency,[4],inactive
